Sampled rows, rich in hits. Any-hit rate of the full collection: about 31%.
CYP2C19 activ – human CYP2C19 activators, primary screen, biochemical, luminescence | activation factor at 5 µM | 96,000 tested, under 10 active | recombinant CYP2C19, luciferin-H EGE luminescence; active compounds read high; 0 = fully inhibited enzyme, 1 = untreated enzyme;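 active = activation factor of at least 2 at 5 µM in the primary screen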;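 note: 0 = wells with 2.5 mM tranylcypromine and 1 = vehicle-only wells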
CYP2C19 inh – blockers of cytochrome P450 2C19 activity – biochemical, luminescence, ADME assay, primary screen | P33261 | CYP2C19 Supersomes, luciferin-H EGE luminescence, 30 min | inhibition, % at 5 µM | 96,000 tested, 21% active;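 active = CYP2C19 inhibition above a set limit at 5 µM in the primary screen, cut at about 50% in these data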;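 note: plate controls were negative control wells for no effect and 2.5 mM tranylcypromine positive control for full effect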
PLAP activator – PLAP enzyme activators, biochemical, luminescence, HTS. Alkaline phosphatase, placental type (Homo sapiens), P05187. purified PLAP enzyme, luminescent substrate read-out; active compounds read high. activation fold at 20 µM. 96,000 tested, 1.2% active; in the data active = activation fold above about 2
CYP2C9 inhib – blockers of cytochrome P450 2C9 activity – biochemical, luminescence, ADME assay, primary screen. CYP2C9 Supersomes, luciferin-H conversion. inhibition, % at 5 µM. 96,000 tested, 20% active;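 active = blocking of liver enzyme CYP2C9 beyond about 50% at 5 µM, limit read from the data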
Target sequence (P11712 whole entry, looked up): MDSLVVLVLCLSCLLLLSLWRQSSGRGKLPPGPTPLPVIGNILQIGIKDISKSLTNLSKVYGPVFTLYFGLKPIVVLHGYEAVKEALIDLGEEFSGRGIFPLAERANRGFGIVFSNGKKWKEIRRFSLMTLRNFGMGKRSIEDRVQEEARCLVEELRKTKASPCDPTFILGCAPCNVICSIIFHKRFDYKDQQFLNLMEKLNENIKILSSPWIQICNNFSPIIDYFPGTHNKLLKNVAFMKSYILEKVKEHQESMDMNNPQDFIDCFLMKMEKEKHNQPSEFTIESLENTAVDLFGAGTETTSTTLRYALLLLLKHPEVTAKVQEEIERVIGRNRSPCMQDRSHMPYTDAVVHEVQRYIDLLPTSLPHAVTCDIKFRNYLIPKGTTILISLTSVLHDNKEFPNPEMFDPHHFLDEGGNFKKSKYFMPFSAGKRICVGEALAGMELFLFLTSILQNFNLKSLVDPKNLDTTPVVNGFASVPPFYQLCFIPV
CYP2C9 activ – human CYP2C9 activators, primary screen, biochemical, luminescence; Cytochrome P450 2C9 (Homo sapiens), P11712; recombinant CYP2C9, luciferin-H conversion; active compounds read high; factor 1 = untreated enzyme, 0 = blocked; activation factor at 5 µM; 96,000 tested, 1.4% active;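 active = activation factor of 2 or more for CYP2C9 at a 5 µM dose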;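 note: 0 = sulfaphenazole-blocked wells and 1 = vehicle-only wells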
An asterisk follows results filed as active.

SMILES | CYP2C19 activ | CYP2C19 inh | PLAP activator | CYP2C9 inhib | CYP2C9 activ
O=C(c1ccco1)N1CCN(Cc2cccnc2)CC1 | 0.8 | 18 | 0.9 | 16 | 0.8
CCOC(=O)C1CCN(Cc2nc(-c3ccc(OC)c(OC)c3)no2)CC1 | 1.2 | -16 | 1.5 | -10 | 1.1
Cn1nc(-c2ccc(Cl)cc2)c2cc(C(=O)NCCCN3CCOCC3)sc21 | 0.7 | 29 | 1.4 | 58* | 0.4
Brc1ccc(CSc2ncnc3nc[nH]c23)cc1 | 0.4 | 56* | 1.7 | 19 | 0.8
CC(C)OCP(=O)(c1ccccc1)c1ccccc1 | 1 | 0 | 0.9 | 2 | 1
CCOC(=O)c1ccccc1NC(=O)c1ccccc1NS(C)(=O)=O | 0.4 | 55* | 1.3 | 74* | 0.3
CC1CC(C)CN(c2oc(-c3ccccc3Cl)nc2C#N)C1 (centres undefined) | 1.1 | -13 | 1 | 11 | 0.9
Cc1ccc2nc(SCC(=O)Nc3ccc4sc(C)nc4c3)c(C#N)cc2c1 | 0.9 | 10 | 0.9 | 10 | 0.9
CC1=C(C(=O)Nc2ccc(Cl)cc2)C(c2cccs2)n2nnnc2N1 (centres undefined) | 1 | 4 | 1.1 | 10 | 0.9
CC(=O)c1cccc(NC(=O)c2ccc(N(Cc3ccc(C)cc3)S(C)(=O)=O)cc2)c1 | 0.1 | 85* | 1.3 | 85* | 0.1
CCC(=O)Nc1cc(C(=O)OCC(=O)c2ccccc2Cl)ccc1C | 0.7 | 27 | 1.3 | -109 | 2.1*
CC(=O)N1N=C(c2ccc(C)cc2)OC1c1ccc(C)cc1 (centres undefined) | 0.8 | 19 | 1.2 | 20 | 0.8
COC(=O)c1ccc(NC(=O)CN(Cc2ccc(Cl)cc2)S(C)(=O)=O)cc1 | 0.1 | 95* | 1.8 | 82* | 0.2
Fc1ccc(CSc2ncnc3nc[nH]c23)cc1 | 0.5 | 47 | 1.7 | 40 | 0.6
COCC(=O)NC1CCN(C(=O)NCc2ccccc2)CC1 | 1 | 0 | 1 | -6 | 1.1
CCOc1ccc(CCNC(=O)C2CC(=O)N(C3CCCC3)C2)cc1OCC (centres undefined) | 1 | -4 | 1 | 16 | 0.8
CCC(C)(C(=O)NC1CCCCC1)N(C(=O)CNC(C)=O)c1c(C)n(C)n(-c2ccccc2)c1=O (centres undefined) | 1.1 | -11 | 1.6 | -24 | 1.2
CCCC1C(C#N)=C(N)Oc2n[nH]c(C(C)(C)C)c21 (centres undefined) | 0.1 | 93* | 1.4 | 70* | 0.3
CC(=O)NC(=O)c1nnn(Cc2ccccc2)c1NC(C)=O | 1.1 | -6 | 1.1 | 6 | 0.9
CCCCN1C(=O)C(NC(C)=O)c2cc(Br)ccc21 (centres undefined) | 0.2 | 79* | 1.5 | 24 | 0.8
O=C(c1cc(Cl)ccc1Cl)N1CCN(c2ccccn2)CC1 | 0.1 | 94* | 1.1 | 92* | 0.1
CCN1CCCC1CN(Cc1cc2ccc(C)c(C)c2[nH]c1=O)C(=O)Nc1ccccc1OC (centres undefined) | 1 | -3 | 1.5 | 7 | 0.9
COc1cc(NC(=O)c2cc(-c3cccnc3)nc3ccc(C)cc23)c(OC)cc1Cl | 1 | -1 | 0.9 | -10 | 1.1
CCOc1ccc(C(=O)CN2CCN(S(=O)(=O)c3ccc(Cl)cc3)CC2)cc1 | 0.4 | 58* | 0.9 | 24 | 0.8
O=C(CSc1nnc2scc(-c3ccccc3)n12)c1ccc2c(c1)OCCO2 | 1.1 | -8 | 0.8 | -10 | 1.1
SMILES | CYP2C19 activ | CYP2C19 inh | PLAP activator | CYP2C9 inhib | CYP2C9 activ
COc1ccc(CN2C(=O)c3ccccc3C2C(=O)NCc2cccnc2)c(OC)c1 (centres undefined) | 0.6 | 39 | 1.1 | 25 | 0.7
Cc1cc(C)c(S(=O)(=O)c2ccccc2)c(Cl)n1 | 0.3 | 69* | 1.2 | -222 | 3.2*
COC(=O)C(Cc1cnc(Cl)s1)(C(=O)OC)c1ccc([N+](=O)[O-])cc1[N+](=O)[O-] | 0.2 | 79* | 1.4 | 67* | 0.3
CCOc1ccc(OCC)c(NC(=O)CSc2nnc(-c3cccnc3)o2)c1 | 0.8 | 24 | 1 | 31 | 0.7
O=C(CNC(=O)c1ccc(Br)o1)NCc1ccc2c(c1)OCO2 | 0.9 | 12 | 1 | 16 | 0.8
N#Cc1c(/N=C/c2ccco2)oc(-c2ccccc2)c1-c1ccccc1 | 0.5 | 49 | 0.9 | 73* | 0.3
CC(C)OC(=O)c1c(NC(=O)CCn2nnc3ccccc32)sc2c1CCCC2 | 0.4 | 57* | 1 | 82* | 0.2
O=C(NCCO)C(c1ccccc1)c1ccccc1 | 0.9 | 11 | 0.9 | -7 | 1.1
COc1ccccc1N1CCN(CCc2n[nH]c(=S)n2-c2ccccc2)CC1 | 1.2 | -21 | 1.6 | -20 | 1.2
COC(=O)C1=C(C)N(CCc2ccc(OC)c(OC)c2)C(=O)/C1=C\N(C)C | 0.9 | 14 | 1.5 | 3 | 1
O=C1CCc2cc(S(=O)(=O)N3CCCC3C(=O)N3CCN(c4ccccc4)CC3)ccc2N1 (centres undefined) | 1.1 | -7 | 1.1 | 59* | 0.4
O=C(N/N=C/c1ccc(O)cc1)c1csc2ccccc12 | 0.8 | 19 | 1.2 | -199 | 3*
Cc1cc(SCCC(=O)O)nc2ccccc12 | 1.2 | -17 | 1.3 | -25 | 1.2
Cc1ccc2c(C)c(C(=O)Nc3cccnc3)oc2c1 | 0.5 | 49 | 0.9 | 52* | 0.5
Cn1cnc2cc(NS(=O)(=O)c3ccc(Br)cc3)ccc21 | 0.1 | 93* | 1.1 | 69* | 0.3
O=C(COC(=O)c1c2c(nc3ccccc13)CCCC2)Nc1ccc2c(c1)OCO2 | 0.2 | 76* | 1.6 | 77* | 0.2
O=C(c1cc2nc(-c3cccs3)cc(C(F)(F)F)n2n1)N1CCCc2ccccc21 | 0.9 | 14 | 1 | 10 | 0.9
CCOC(=O)CNC(=O)c1sc2nc(C)cc(C)c2c1N | 1 | -2 | 0.9 | -5 | 1
COc1ccc(C2=Nn3c(nnc3-c3ccncc3)SC2)cc1OC | 0.7 | 26 | 0.9 | 61* | 0.4
CC(C)Cn1cc(C(=O)NCc2cccs2)c2c3ccccc3n(C)c2c1=O | 1.1 | -8 | 1 | 17 | 0.8
O=C(CC(SCCO)c1ccc2c(c1)OCO2)c1ccco1 (centres undefined) | 0 | 98* | 0.6 | 72* | 0.3
CCOC(=O)c1cccc(NC(=O)CSc2nc3cccnc3n2C)c1 | 0.4 | 58* | 0.7 | 49 | 0.5
COc1ccc(C(=O)CSC2=C(C#N)C3(CCCCC3)C(C#N)=C(N)N2)cc1 | 0 | 100* | 1.3 | 98* | 0
Cc1cc(C)c2c(c1)NC(=O)C2(O)CC(=O)c1cccs1 (centres undefined) | 0.5 | 54* | 1 | -32 | 1.3
O=C(NCC1CCCO1)C1CCCN(S(=O)(=O)c2cccc3nsnc23)C1 (centres undefined) | 1.1 | -5 | 1 | -25 | 1.2
Cc1cccc(C)c1NC(=O)C1(N(Cc2ccco2)C(=O)CC2NC(=O)NC2=O)CCCC1 (centres undefined) | 1 | -1 | 1.1 | 5 | 0.9
CC(C)CCn1c(C(C)O)nc2ccccc21 (centres undefined) | 0.8 | 17 | 1 | 12 | 0.9

Source: PubChem (Sanford-Burnham Center for Chemical Genomics)
